# Screening results as filed in PubChem.
# HCMV antiviral: human cytomegalovirus inhibition. HFF cells, HCMV-luciferase reporter, 72 h; active compounds read low. activity change, negative = inhibition, % at 57.5 µM. actives 4.5% (n = 410,000). AID 1259415; in the data active = activity change below about -60%; inconclusive = no clear call, values can overlap the other calls; inactive = above about -39%
#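 Luciferase read-out from HCMV-luciferase-infected HFFs (MOI 1 PFU/cell) 72 h post infection at 37C; compounds added after 16 h cell attachment; activity normalized between buffer-only basal and Salinomycin (10uM) inhibitor controls.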
# Pf growth 48h: inhibits P. falciparum growth in the first generation, 48 h | P. falciparum luciferase growth in erythrocytes, 48 h | Potency, µM (top dose mostly 28.7 µM), for inactives: at the top dose activity change, negative = inhibition, hits mostly inhibitors | actives 5.9% (n = 310,000) | AID 504832; note: potency is the fitted concentration of half-maximal effect
#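 In quantitative HTS format, infected erythrocytes bearing luciferase-reporter parasites were treated for a single generation at 37 C. Luminescence after adding detection reagent served as the growth measure.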
# Pf growth 96h: P. falciparum growth inhibition at 96 hours. P. falciparum luciferase reporter growth, 96 h. Potency, µM (series often up to 28.7 µM), inactives show top-dose activity change, negative = inhibition, most hits filed as inhibitors. actives 6.9% (n = 320,000); note: potency is the fitted concentration of half-maximal effect
#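 Infected RBCs, 2% Hct / 0.05% parasitemia final; luciferase-reporter P. falciparum; cpd 96 h, 37 C, 5% CO2; luciferase detection reagent; luminescence.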
# HCV inhibitor: inhibitors of hepatitis C virus infection. Huh7.5.1 HCVcc-Cre infection, luciferase reporter, 44 h. Potency, µM (series often up to 41.8 µM), for the others: at the top dose activity change, negative = inhibition, hits mostly inhibitors. actives 3.4% (n = 340,000); note: potency is the fitted concentration of half-maximal effect
#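 HCVcc-Cre virus at an moi near 0.5 was added right after compound to cells cultured 4 h from seeding (1,000 cells/well). Luciferase activity was determined 44 h later, 15 min after substrate addition at RT.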
# Active calls of the source: *; ? = inconclusive; / = no result given. Hits are enriched below; roughly 13% of the tested compounds scored in any of these assays. Unless noted, calls come from the whole dose curve; as a rule, active = well fitted inhibition curve with a large enough effect; inconclusive = small, poorly fitted or top-dose-only effect, or another doubt; inactive = no such curve, though single readings can be large or run the other way. % is set by controls: 0 for no effect and ±100 for the full control effect.
SMILES,HCMV antiviral,Pf growth 48h,Pf growth 96h,HCV inhibitor
O=C(Nc1ccncc1)C1CCN(S(=O)(=O)c2ccccc2C(F)(F)F)CC1,?,?,3.3µM*,?
Cc1ccc(S(=O)(=O)Cn2nnnc2C(c2ccccc2)N2CCN(c3ncccn3)CC2)cc1 (stereo unspecified),1,9.3µM*,73%,6%
CN(C)c1cccc(CNc2nccc3[nH]c(-c4ccc(F)c(F)c4)nc23)c1,0,/,/,/
CN(CCCNC(=O)c1cccn2c(=O)c3ccccc3nc12)Cc1ccccc1,-19,?,?,11µM*
Cc1ccc(S(=O)(=O)N(C)c2ccc(OCC(=O)Nc3cc(C(=O)O)ccc3Cl)cc2)cc1,0,/,/,0%
CCOC(=O)c1c(C)oc2c(Cl)cc(NS(=O)(=O)c3ccc(Cl)c(C)c3)cc12,13,/,/,/
Nc1nc(N)c2cc(Sc3cccc(C(F)(F)F)c3)ccc2n1,-70*,/,/,/
COc1ccc(Cl)cc1NC(=O)CSC1=NN2CCCC(=O)N=C2S1,-71*,-28%,11%,?
C=CCc1ccccc1OCC(O)CNC (stereo unspecified),2,/,1.2µM*,23%
CCCCNCC1C(Oc2ccc(Cl)cc2)C(=O)N1c1ccccc1C (stereo unspecified),-79*,15µM*,-82%,?
CCO[C@@H]1OC(C(=O)N2CCN(C)CC2)=C[C@H](c2csc3ccccc23)[C@H]1CCCO,-7,?,?,5%
COC(=O)c1c(NC(=O)CCC(=O)O)sc(Cc2ccccc2)c1C,-27,12µM*,4%,6%
CCOC(=O)c1c(-c2ccc(C)cc2)csc1NC(=O)c1cc(=O)c2cc(Cl)ccc2o1,3,/,/,/
COc1ccc(-c2c(C)nn3c(C(F)(F)F)cc(C)nc23)cc1OC,72,/,/,/
COc1ccc(CCNC(=O)Cn2c(-c3ccc(F)cc3)cc(C(C)=O)c2C)cc1OC,0,/,/,/
O=[N+]([O-])c1c(Nc2ccccc2O)ccc2nonc12,-29,14%,-31%,3%
CCc1cc2c(COC(=O)c3cccc(NS(C)(=O)=O)c3)cc(=O)oc2cc1O,55,?,5.2µM*,?
C=C1C(=O)[C@]23C[C@H]1CCC2[C@@]1(C)C(C[C@@H]3O)[C@](C)(C(=O)OC)CC[C@@H]1O (stereo partly specified),-102*,/,/,/
CCOC(=O)c1ccc(N2C(=O)CC(N(C)CCc3ccc(OC)c(OC)c3)C2=O)cc1 (stereo unspecified),44,?,/,?
COc1cn(-c2ccccc2)nc1C(=O)NCc1ccccc1,-24,-16%,-10%,?
Cc1nnc(NC(=O)C2CC(=O)N(Cc3ccccc3)C2)s1 (stereo unspecified),-4,-7%,?,3%
O=C(CSc1ccc2c(c1)OCCO2)Nc1ccc(Cl)cn1,-86*,3%,-21%,-22%
CC[N+]1(C)[C@@H]2CC[C@H]1CC(OC(=O)[C@H]1CCC(C(=O)OC3C[C@H]4CC[C@@H](C3)[N+]4(C)CC)(c3ccccc3)c3ccccc31)C2 (stereo partly specified),-69*,10µM*,8.3µM*,-9%
N#CC1=C(N)Oc2cc(O)ccc2C1c1ccncc1 (stereo unspecified),14,0%,9.3µM*,26%
COc1ccccc1C(=O)NCCC(=O)N1CC(=O)Nc2ccccc21,54,17%,-17%,7%
SMILES,HCMV antiviral,Pf growth 48h,Pf growth 96h,HCV inhibitor
O=C(CN1C(=O)C2CCCCN2c2ccc(C(=O)N3CCCC3)cc21)NCc1ccccc1 (stereo unspecified),-10,/,/,/
O=C(CSc1nc(-c2ccccc2)no1)N1CCCCC1,7,/,/,/
CCN(CC)C(=O)C1CCCN(Cc2ccccc2)C1 (stereo unspecified),2,/,-52%,19%
Cc1ccc(-n2cc(C(=O)Oc3ccc(F)cc3)c3ccccc3c2=O)cc1,-27,/,/,/
Cc1nn(-c2ccc(F)cc2)c2sc(C(=O)N3CCCCCC3)cc12,-8,17%,38%,14µM*
CCc1nc(Sc2nnnn2-c2ccccc2)c2c3c(sc2n1)CCCC3,-17,12µM*,?,?
O=C(NCc1ccccc1)C(C1CC1)n1c(=O)c(-c2ccco2)nc2ccccc21 (stereo unspecified),58,/,/,/
COC(=O)c1ccc(/C=C2/SC(=S)N(CCCC(=O)Nc3ccc(O)cc3)C2=O)cc1,-32,?,?,10%
CCOc1ccc(CCNC(=O)C2CCN(S(=O)(=O)CC)CC2)cc1OCC,-9,50%,2.6µM*,-7%
N#C/C(=C\c1c(Cl)cccc1Cl)c1nn(-c2ccccc2)c(-n2cccc2)c1C#N,?,?,?,-21%
COc1cccc(/C=C2\SC(=O)N(CCC(=O)N3CCCCC3CCO)C2=O)c1 (stereo unspecified),-35,?,10µM*,?
COC(=O)c1sc2cccc(F)c2c1S(=O)(=O)N1CCN(c2cccc(C)c2)C(C)C1 (stereo unspecified),5,/,/,/
Cc1onc(-c2ccccc2)c1C(=O)OCC(=O)Nc1ccc(Cl)cc1,6,?,-6%,10µM*
O=C(COC(=O)c1ccncc1)Nc1cccc(Cl)c1,6,-35%,0%,16%
COc1cc(C(=O)Nc2cc(C)c(OCC(=O)N3CCOCC3)c(C)c2)cc(OC)c1OC,12,?,13µM*,-21%
CCC(=O)Oc1ccc(NC(=O)CSCc2ccccc2)cc1,-73*,38%,27%,-1%
CCOC(=O)C1=C(C)OC(=Cc2ccc(OC)cc2)C1=O,12,/,/,/
CCOC(=O)c1c(NC(=O)CNC2CCCCC2)sc(C)c1C,10,-14%,35%,10µM*
COc1ccc(-c2csc(NC3=NCCCCC3)n2)cc1,?,43%,35%,?
COc1ccc(-c2ccnc3nc(-n4cccc4)nn23)cc1,13,?,?,/
CCOc1cc(-c2cc(-c3ccc(C)cc3)nc(N)c2C#N)ccc1O,13,?,/,25µM*
Cc1ccccc1-n1c(/C=C/c2ccccc2F)nc2ccccc2c1=O,-85*,/,/,/
O=C(NCCc1ccc2c(c1)OCCO2)c1cccc(F)c1,-73*,58%,-76%,?
C/C(=N/NC(=O)c1ccc(Br)s1)c1cccnc1,-18,39%,7.4µM*,?
COc1cccc(N2CC(NC(=O)/C=C\c3ccc4c(c3)OCO4)CC2=O)c1 (stereo unspecified),-9,/,/,/
CC1=C(C(=O)OCC(C)C)C(c2ccsc2)C2=C(CCCC2=O)N1 (stereo unspecified),-78*,13µM*,8.3µM*,2%
